High-throughput results deposited in PubChem BioAssay by several laboratories.
Rv3671c inh: inhibits the M. tuberculosis serine protease Rv3671c; inhibition, % at 5.96 µM; 0.048% of 320,000 active; in the data active = inhibition above about 38%;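 note: extracellular domain of Rv3671c used as enzyme; 0% = enzyme with DMSO and 100% = no enzyme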
UGM FP inh: inhibitors of M. tuberculosis UDP-galactopyranose mutase | purified UGM, fluorescence polarization probe displacement | 0.06% of 320,000 active | AID 504406 | inhibition, % at 10 µM | P9WIQ1; in the data active = inhibition above about 10%, passing the limit was not always enough
Target sequence (P9WIQ1 whole entry, looked up): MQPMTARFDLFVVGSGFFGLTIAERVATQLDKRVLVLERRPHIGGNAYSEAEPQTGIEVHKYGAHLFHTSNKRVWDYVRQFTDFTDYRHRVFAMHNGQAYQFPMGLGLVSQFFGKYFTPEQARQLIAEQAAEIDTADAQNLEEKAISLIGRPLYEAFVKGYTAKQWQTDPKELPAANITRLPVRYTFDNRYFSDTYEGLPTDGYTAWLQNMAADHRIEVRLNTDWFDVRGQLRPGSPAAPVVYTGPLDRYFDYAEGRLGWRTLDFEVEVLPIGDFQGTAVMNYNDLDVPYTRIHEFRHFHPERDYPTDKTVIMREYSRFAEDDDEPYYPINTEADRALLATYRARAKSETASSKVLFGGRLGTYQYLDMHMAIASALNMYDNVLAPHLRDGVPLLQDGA
RecA splice inh: Mtb RecA intein splicing inhibition; cell-free RecA intein splicing, fluorescence; 0.75% of 290,000 active; inhibition, % (no concentration beside the values); P9WHJ3; in the data active = inhibition above about 30%;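 note: 0% = vehicle wells and 100% = reference inhibitor control wells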
Mtb FBA inh: inhibitors of M. tuberculosis fructose-bisphosphate aldolase | purified M. tuberculosis FBA, fluorescence read-out | AID 588726 | inhibition, % at 1 µM | P9WQA3 | 2.3% of 360,000 active; in the data active = inhibition above about 27%;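 note: 0% = vehicle and 100% = reference inhibitor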
GDH-TPI inh: inhibits GDH-TPI coupling enzymes, artifact for Mtb FBA screen; GDH-TPI coupled enzyme counterscreen, NADH absorbance; inhibition, % at 4.8 µM; 1.2% of 360,000 active; AID 588335; in the data active = inhibition above about 30%;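 note: 0% = DMSO wells and 100% = wells lacking the enzyme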
Vc quorum ag: quorum light induction in luxS cqsA deficient V. cholerae. activation, % at 18.7 µM. V. cholerae BH1578 lux reporter, luminescence, 6 h. 0.16% of 350,000 active; in the data active = activation mostly above about 9.7%, no sharp cut-off
GFP chromo cs: counter-screen GFP chromophore formation inhibition; shares compounds with RecA splice inh; AID 434968; EC50, µM; cell-free GFP chromophore formation, fluorescence; 83% of 2,100 active; call rule not given here
* = called active by the depositor; i = inactive; . = no result shown; + = active, no number. A selection: hits, their analogues and other compounds. The true share with any hit is near 4.1%.

SMILES	Rv3671c inh	UGM FP inh	RecA splice inh	Mtb FBA inh	GDH-TPI inh	Vc quorum ag	GFP chromo cs
CCOC(=O)C(Nc1ccc2ccccc2c1)C(=O)OCC	-8	-2	71*	9	5	0	22*
CN1CCN(C2=C(Cl)C(=O)N(C3CCCCC3)C2=O)CC1	0	1	1	-4	0	0	.
CCOC(=O)c1ccc(CC2S/C(=C(\C#N)C(C)=O)NC2=O)cc1 (configuration not stated)	6	5	82*	2	27	i	>38
Cc1[nH]c(=O)c(S(=O)(=O)c2ccccc2)c(C)c1Cl	-14	1	1	2	17	0	.
c1ccc(-c2nnnc3ccccc23)cc1	-2	1	9	-1	-7	0	.
Cn1nnc2cc(C(=O)N3CCN(c4ccccn4)CC3)ccc21	-5	0	-3	-2	4	0	.
CCN(CC)C(=O)CSc1nnc2nnc3cc(OC)ccc3n12	-5	7	31*	-4	8	-1	>38
COc1cccc(-c2[nH]nc3c2C(c2ccsc2)C(C#N)=C(N)O3)c1 (configuration not stated)	-37	0	76*	0	5	i	7.7*
COc1ccc2ccc3c(c2c1)N=C[C@]1(O3)N(C)c2ccccc2C1(C)C	-85	1	89*	3	12	0	12*
COc1cc(OC)c(C(=O)OCC(=O)NCCC2=CCCCC2)cc1OC	2	0	0	0	-4	-3	.
NC(=O)c1c(-c2cccs2)csc1N	13	-2	67*	.	.	.	13*
CC1=NN(c2ccccc2)C(=O)/C1=C/c1cccc(C)c1	-169	0	92*	1	10	-1	2.3*
C[C@@H]1CN([C@H](C)CO)C(=O)CCCn2cc(nn2)CO[C@H]1CN(C)C(=O)Nc1ccc(-c2cccs2)cc1	.	.	.	8	8	-2	.
O=C(c1ccc(Cl)c(S(=O)(=O)N2CCOCC2)c1)N(Cc1ccco1)Cc1cccs1	.	.	.	-3	6	i	.
CCN1C(=O)[C@H]2[C@@H](c3ccc(Cl)cc3)N3C(=O)CN(CCOC)C(=O)[C@@]3(Cc3ccccc3)[C@H]2C1=O	3	0	-1	3	2	0	.
Cc1[nH][nH]c(=O)c1C(c1ccc(N(C)C)c(Br)c1)c1c(C)[nH][nH]c1=O	-8	5	97*	-4	1	i	0.47*
O=c1c2cc([N+](=O)[O-])cc([N+](=O)[O-])c2[nH]n1-c1ccccc1	3	2	3	-27	12	i	.
O=S(=O)(c1ccccc1)N1N=C(c2cccs2)CC1c1ccc(Br)cc1 (configuration not stated)	-5	-2	-1	9	8	0	.
CCC1CCCCN1S(=O)(=O)c1ccc(NC(=O)c2ccncc2)cc1 (configuration not stated)	-4	0	1	-2	0	0	.
COCc1[nH]nc2c1C1(CCSCC1)C(C#N)=C(N)O2	-14	0	74*	4	6	-5	20*
O=C(NCCCN1CCOCC1)C(=O)NCc1ccccc1	-2	2	-2	4	-2	3	.
CCOCCCn1c(=N)c(C(=O)NCc2ccc3c(c2)OCO3)cc2c(=O)n3ccccc3nc21	.	.	-16	.	.	.	.
CC1=NN(c2ccc(C(=O)O)c(N)c2)C(=O)C1	-184	0	69*	10	12	i	2.6*
O=C(N/N=C/c1ccc(OC(=O)c2ccco2)cc1)c1ccc[n+]([O-])c1	9	-1	32*	-2	36*	-1	>38
Cc1ccc(S(=O)(=O)N2CCN(C(=O)c3ccccc3Cc3ccccc3)CC2)c(C)c1	2	0	30*	-1	-2	0	>38
SMILES	Rv3671c inh	UGM FP inh	RecA splice inh	Mtb FBA inh	GDH-TPI inh	Vc quorum ag	GFP chromo cs
O=C(OCC(=O)N1CCCCCC1)c1cc(S(=O)(=O)N2CCOCC2)ccc1F	.	.	.	1	-2	0	.
COC(=O)c1ccccc1S(=O)(=O)N1CCC(NC(=O)c2ccccc2)CC1	6	0	45*	2	1	2	>38
CC(C)C(N)c1csc(Nc2ccc(C(=O)NCCCO)cn2)n1 (configuration not stated)	.	.	.	0	7	0	.
O=C(c1ccccc1)c1ccc(OC(=O)C2CCCCC2)cc1	-1	-1	6	-1	1	i	.
CC(=O)N(c1ccccc1)C(C)c1nc(C#N)c(C#N)nc1C (configuration not stated)	3	-1	62*	-1	-6	0	38*
COc1cc(Br)c(C(=O)c2nccc3cc(OC)c(OC)cc23)cc1OC	-153	-6	84*	-1	12	2	0.75*
Cc1ccc(S(=O)(=O)N2C[C@@H](C)[C@]3(C2)[C@H](O)[C@H](OC(=O)Nc2c(C)noc2C)C[C@H]2C(=O)N(c4ccccc4)C(=O)[C@H]23)cc1	.	.	.	1	-3	0	.
N#C/C(=C\c1cccc(O)c1)c1nc2ccccc2o1	-4	1	69*	7	35*	0	21*
CC1=NN(C)C(=O)C1Cc1c(F)cccc1Cl (configuration not stated)	7	0	80*	-2	-6	0	17*
O=C1C(Cl)=C(N2CCOCC2)C(=O)N1c1ccc(Br)cc1	-2	-1	53*	-1	30	i	2.5*
Cc1ccc(-c2c(=O)n(O)c3ccccc3[n+]2[O-])cc1	.	3	-3	-4	16	-2	.
CCn1ncc(CN2CCC(Oc3cc(C(=O)NC4CC4)ccc3OC)CC2)c1C	.	1	2	-1	0	0	.
Cc1cc(=O)n2nc(N3CCCC(C(=O)NCCc4ccc(Cl)cc4)C3)sc2n1 (configuration not stated)	2	0	1	-5	3	-6	.
COc1ccc(-c2noc(CCC(=O)N3CCN(c4cccc(F)c4)CC3)n2)cc1	.	.	.	2	8	-1	.
O=C(Cn1cnc2ccccc2c1=O)Nc1nnc(SCc2ccc(Cl)cc2)s1	-6	-1	0	2	11	0	.
O=C(N1CCOCC1)N1CCN(c2ccccc2F)CC1	9	0	2	3	0	0	.
CC(=O)NC(c1cccc(F)c1)c1nc(-c2cccc(C(C)C)c2)cs1 (configuration not stated)	.	.	.	-5	4	-1	.
O=C(Nc1cccc(OC(=O)c2ccco2)c1)c1ccco1	1	1	33*	-1	-3	i	>38
COc1ccccc1CNC(=O)c1ccc(NS(=O)(=O)c2cccs2)cc1	-19	5	3	-3	-12	-1	.
c1ccc(CNc2nc(NCc3ccccc3)c3ccccc3n2)cc1	4	0	60*	7	-5	1	23*
CCOc1ccc(N(CC(=O)Nc2cccc(C)c2C)S(=O)(=O)c2c(C)[nH]c(=O)[nH]c2=O)cc1	-10	0	6	1	1	-1	.
